tim23-1 inh: tim23-1 yeast growth inhibition | S. cerevisiae tim23-1 growth, BacTiter-Glo luminescence, 24 h | inhibition, % at 20 µM | actives 1.3% (n = 330,000) | AID 463212;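 active = growth inhibition of the mutant yeast at or above 50%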;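 note: temperature-sensitive mutant grown at 25 °C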
NLRP3 yeast inh: blocks the NALP3 inflammasome reconstituted in yeast. Yeast reconstituted NLRP3/ASC/caspase-1, beta-gal luminescence, 24 h. inhibition, % at 10 µM. actives 0.39% (n = 330,000). AID 2825;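 active = inhibition of 50% or more; inactive = inhibition below 50%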
NALP1 inh: blocks the NALP1 inflammasome reconstituted in yeast | S. cerevisiae NALP1/ASC/caspase-1 growth, X-gal OD620, 72 h | inhibition, % at 10 µM | actives 0.61% (n = 280,000); in the data active = inhibition mostly above about 24%, no sharp cut-off; inactive = mostly below about 32%
tim10-1 inh: growth inhibitors of tim10-1 mutant yeast. actives 2.2% (n = 330,000). inhibition, % at 20 µM. S. cerevisiae tim10-1 ts strain growth, BacTiter-Glo, 24 h. AID 463190;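 active = inhibition of at least 40%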;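 note: mutant grown at 25 °C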
V-ATPase pH: regulators of yeast V-ATPase proton transport | S. cerevisiae, pHLuorin cytosolic pH fluorescence | response, % at 10 µM | actives 0.37% (n = 350,000); in the data active = response mostly above about 7.3%, no sharp cut-off; inactive = mostly below about 5.4%; note: actives read high
TIM10 inh: inhibits growth of TIM10 yeast strain; S. cerevisiae TIM10 strain growth, BacTiter-Glo luminescence, 24 h; inhibition, % at 10 µM; actives 1.4% (n = 330,000); AID 463195;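 active = inhibition of 40% or more at the single tested concentration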;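 note: wild-type TIM10 isogenic control strain grown at permissive 25 °C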
TIM10 conf: TIM10 yeast growth inhibition, confirmed; shares compounds with TIM10 inh; S. cerevisiae tim10 strain growth, BacTiter-Glo luminescence, 24 h; inhibition, % at 10 µM; actives 63% (n = 4,600); AID 463215;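 active = inhibition of yeast growth at or above a set limit in either of two replicates at 10 µM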; note: this counterscreen used the strain with wild-type TIM10
tim23-1 confirm: confirmation of tim23-1 mutant yeast growth inhibitors. shares compounds with tim23-1 inh. S. cerevisiae tim23-1 growth, BacTiter-Glo luminescence, 24 h. inhibition, % at 20 µM. actives 83% (n = 4,400). AID 463218;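 active = inhibition above about 39% in either of two replicate wells at 20 µM, limit read from the data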;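 note: temperature-sensitive tim23-1 mutant grown at 25 °C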
Hits are given with their value; – = inactive; · = no result given. This is a sample that favours compounds with a hit; in the whole collection about 4.2% have one here.

SMILES	tim23-1 inh	NLRP3 yeast inh	NALP1 inh	tim10-1 inh	V-ATPase pH	TIM10 inh	TIM10 conf	tim23-1 confirm
Cc1ccc(/C=C(\C#N)C(=O)N2CCCC2)c(C)c1	52	–	–	–	–	45	39	50
COc1cccc(C2N=C(c3ccccc3C)NO2)c1OC (centres undefined)	–	–	–	–	–	–	·	·
CC1(C(=O)Nc2nc3ccccc3s2)CC1(Br)Br (centres undefined)	·	·	–	·	–	·	·	·
C=CCNc1oc(-c2cccc(F)c2)nc1C#N	–	–	·	–	–	–	·	·
COc1cccc(/C=N/Nc2ncnc3scc(-c4ccccc4)c23)c1O	59	–	–	–	–	54	67	60
CCc1sc(C(=O)Nc2ccc3c(c2)OCCO3)cc1Br	79	–	–	–	–	54	47	85
Cc1ccc(CNS(=O)(=O)c2ccc3c(c2)OCCO3)cc1	56	–	–	–	–	41	42	46
CC(C)C[C@H]1CNC(=O)C(=O)N1C[C@H](C)NC(=O)Cc1ccccc1	–	–	–	–	–	–	·	·
Cc1cccc(C)c1N=Nc1c(C)cc(O)cc1C	63	–	–	–	–	47	65	–
CS(=O)(=O)N1CCn2c1nc1ccccc12	–	–	–	–	–	–	·	·
COc1c(C)cc(S(=O)(=O)NCc2ccco2)c(C)c1C	–	–	–	–	–	–	·	·
N#C/C(=C\c1ccc(N2CCOCC2)o1)c1nc2ccccc2[nH]1	54	–	–	–	–	42	31	74
Oc1ccc(Nc2nc(-c3ccccc3O)nc3ccccc23)cc1	75	–	–	–	–	47	62	–
Cc1ccccc1OCC(=O)O/N=C(\N)Cc1ccc(Cl)cc1	82	–	–	–	–	84	79	60
Cc1cccc(/C(N)=N/OC(=O)c2ccc(Cl)cc2Cl)c1	66	–	–	–	–	86	88	40
COc1ccc(OC)c2[nH]c(C(=O)N/N=C/c3ccccc3O)cc12	54	–	–	–	–	45	–	50
CC(=O)Nc1cccc(C(=O)N/N=C/c2c[nH]c3ccccc23)c1	–	–	–	–	–	–	·	·
CC(C)C(C)NC(=O)CN1C(=O)NC2(CCc3ccccc32)C1=O (centres undefined)	–	–	–	–	–	–	·	·
N=C(N)c1ccc(Cl)cc1	–	–	–	–	–	–	·	·
CC1=NN(c2ccc(C(=O)O)cc2)C(=O)/C1=C/c1ccc(-c2ccccc2F)o1	62	–	–	–	–	43	–	39
CCCCN(C(=O)C1CC(=O)N(c2ccc(OC)cc2OC)C1)c1c(N)n(CC(C)C)c(=O)[nH]c1=O (centres undefined)	–	–	–	–	–	–	·	·
COc1ccc(NC(=O)CCn2cccc2)c(OC)c1	–	–	–	–	–	–	·	·
CCc1ccccc1NC(=O)c1cccc(N2C(=O)C3C4CCC(C4)C3C2=O)c1 (centres undefined)	–	–	–	–	–	–	·	·
O=C(c1ccco1)N1CCN(c2nc(-c3ccc(F)cc3)cs2)CC1	82	–	–	–	–	44	–	–
COc1cccc(N2CCN(c3ccc4nnc(CCC(=O)Nc5ncccc5C)n4n3)CC2)c1	–	–	–	–	–	–	·	·
SMILES	tim23-1 inh	NLRP3 yeast inh	NALP1 inh	tim10-1 inh	V-ATPase pH	TIM10 inh	TIM10 conf	tim23-1 confirm
O=C(Nc1ccc2nc3n(c(=O)c2c1)CCCCC3)c1ccccn1	55	–	–	–	–	46	36	68
CN(C)C1=NCCN1CCC1CCCC1	–	–	–	–	–	–	·	·
Cc1ccc(-c2nnc(N3CCN(c4ccccn4)CC3)c3ccccc23)cc1	65	–	–	–	–	48	–	72
O=C(Nc1ccc(N2CCN(C(=O)c3ccco3)CC2)c(Cl)c1)c1cccs1	58	–	–	–	–	–	·	53
O=C(NC1CCCCCC1)c1c(O)nc2sccn2c1=O	69	–	·	–	–	–	·	46
Cc1ccc2nc(-c3ccccc3N)[nH]c2c1	67	–	–	–	–	44	–	–
Cc1ccc(C(=O)Nc2ccc3nc(C)sc3c2)s1	–	–	–	–	–	–	·	·
